Data published in PubChem BioAssay AID624404 (Broad Institute, 2012).
Out of some 1,800 compounds screened, about 710 (39%) were called active. Roughly 28% stayed inconclusive and do not appear here.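 Rule for the calls: active = luciferase signal rise whose fitted curve crosses a set activity limit at or below the top valid tested dose; inconclusive = flat fit with 30 to 70% rise, or poor fit; inactive = signal falling, flat within 30%, or crossing above top dose.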 A selection follows. Results with a measured potency or affinity are listed apart.

experiment: reporter signal increase, D54 LucT cells – cell-based, luminescence, cherry pick, counter-screen for N-linked glycosylation inhibitor project, dose response (AID 624404); details: D54 LucT luciferase reporter counterscreen, 24 h; series mostly up to 19.5 µM

Structure (SMILES)	outcome
CC[C@@H]1CC=C[C@H]2[C@H]1C(=O)N(Cc1ccccc1)[C@H]2c1ccoc1	inactive
NC(=O)/C=C\C(=O)Nc1cccc(C(F)(F)F)c1	inactive
O=C(OCn1ncc(Cl)c(Cl)c1=O)c1ccc(C(F)(F)F)cc1	inactive
C=CCOc1ccc(C2C(C#N)=C(N)N(Nc3ccccc3)C3=C2C(=O)CCC3)cc1OC (configuration not stated)	inactive
COc1cc(-c2cc3nc(NCCOc4ccccc4)ccn3n2)cc(OC)c1OC	inactive
CCOC(=O)/C=C(\C)Sc1cc(=O)oc2ccccc12	inactive
O=C(N=Nc1c(O)[nH]c2ccc(Br)cc12)c1cc(-c2cccs2)nc2ccccc12	inactive
CCc1ccc(/C=N/NC(=O)c2cc(-c3ccncc3)nc3ccccc23)s1	inactive
C=C(C)Cc1c(C)c(C#N)c2nc3ccccc3n2c1NCCCN(C)C	inactive
COc1ccc(CCCNC(=O)C2(C)Cc3c(-c4ccc5c(c4)OCO5)ccnc3O2)cc1 (configuration not stated)	inactive
COc1cc(C2c3cc4c(cc3OC(Nc3ccc(C(=O)O)cc3)C2C)OCO4)cc(OC)c1OC (configuration not stated)	inactive
Clc1cccc(Cl)c1Cn1cnc2c(NCc3ccco3)ncnc21	inactive
CCN(CC)Cc1cc(Nc2c3ccccc3nc3c4ccccc4n(C)c23)cc(CN(CC)CC)c1O	inactive
Cc1ccc2cc(CN(CCCN(C)C)C(=O)NCc3ccccc3)c(=O)[nH]c2c1C	inactive
COc1ccc(CN2C(=O)C(C)Nc3ncnc(N4CCc5ccccc5C4)c32)cc1 (configuration not stated)	inactive
COc1ccc2[nH]c3c(N4CCC(O)(c5cccc(C(F)(F)F)c5)CC4)ncnc3c2c1	inactive
O=C(NCC1CCCO1)c1cc(-c2ccccc2)on1 (configuration not stated)	inactive
Cc1nc2ccccc2c2oc(C(=O)NCCCN3CC(C)CC(C)C3)cc12 (configuration not stated)	inactive
O=C1C=C(Nc2ccc(Cl)cc2Cl)CC(c2ccco2)C1 (configuration not stated)	inactive
NC(=O)CC(NC(=O)Cc1ccc(Cl)cc1)c1ccc(NC2CCN(Cc3ccccc3)CC2)c([N+](=O)[O-])c1 (configuration not stated)	inactive
NC(=O)CC(NC(=O)c1ccc(Br)cc1)c1ccc(N2CCCCCCC2)c([N+](=O)[O-])c1 (configuration not stated)	inactive

Structure (SMILES)	outcome
NC(=O)CC(NC(=O)Cc1ccc(Br)cc1)c1ccc(NCc2cc(F)ccc2F)c([N+](=O)[O-])c1 (configuration not stated)	inactive
NC(=O)CC(NC(=O)Cc1ccc(Cl)cc1)c1ccc(NC2CC3CCC2C3)c([N+](=O)[O-])c1 (configuration not stated)	inactive
NC(=O)CC(NC(=O)Cc1ccc(Cl)cc1)c1ccc(NC2CCCC2)c([N+](=O)[O-])c1 (configuration not stated)	inactive
O=C(CC1Sc2ccccc2NC1=O)NNc1ccc(Cl)c(Cl)c1 (configuration not stated)	inactive
CCCCOc1ccccc1C1CC(=O)NC2=C1C(=O)CCC2 (configuration not stated)	inactive
CC(C)Nc1ccc(C(CC(N)=O)NC(=O)Cc2ccc(Br)cc2)cc1[N+](=O)[O-] (configuration not stated)	inactive
COc1ccc(C=CC(=O)c2ccc3cc(OC)c(OC)cc3c2)cc1OC	inactive
COc1ccc(NC(=O)c2cccc(Oc3ccccc3)c2)cn1	inactive
O=C(NC1CCCCC1)C(c1cccnc1)N(C(=O)CCl)c1cccc(Cl)c1 (configuration not stated)	inactive
Cc1cccc(N2C(=O)CC(N3CCN(C(=O)c4ccccc4)CC3)C2=O)c1 (configuration not stated)	inactive
Cn1c(C(=O)NC2CCCCCC2)cc2c(=O)n(C)c3ccccc3c21	inactive
Cc1ccc(S(=O)(=O)N(C)C[C@@H]2Oc3ccc(NC(=O)CCC(F)(F)F)cc3CC(=O)N([C@@H](C)CO)C[C@@H]2C)cc1	inactive
C[C@H](CO)N1C[C@H](C)[C@@H](CN(C)Cc2ccccc2)Oc2ccc(NC(=O)CCCCCC(=O)Nc3ccccc3N)cc2C1=O	inactive
COc1ccc(CN(C(=O)c2ccc(CN3CCOCC3)o2)C(C(=O)NCC2CCCO2)c2ccc(F)cc2)cc1 (configuration not stated)	inactive
COC(=O)COc1cccc2c(=O)n(CC(=O)NCc3ccccc3)ccc12	inactive
COc1ccc(CC(=O)N/N=C/c2c(C)n(C)c3ccccc23)cc1OC	inactive
C[C@@H]1[C@@H](Sc2ccccc2)CC(=O)O[C@@H]1c1ccc(-c2ccccc2)cc1	inactive
COc1ccc(-c2nc(C(N)=O)c3[nH]c(=O)n(-c4cccc(Cl)c4)c3n2)cc1OC	inactive
COc1ccc(NC(=O)c2oc3ccccc3c2NC(=O)c2ccco2)cc1	inactive
COc1ccc(OC)c(S(=O)(=O)Nc2ccc(-c3ccc4nnc(C)n4n3)cc2)c1	inactive
COc1cc(OC)cc(C(=O)c2c(C)c(C#N)c3ccccn23)c1	inactive

Structure (SMILES)	outcome
Cn1c(SCC(=O)Nc2cccc(F)c2)nc2c([nH]c3ccccc32)c1=O	inactive
CCc1nc(SCC(=O)c2ccc3c(c2)OCCO3)c2ccccc2n1	inactive
CC(=O)N1N=C(c2ccccc2)OC1c1ccc([N+](=O)[O-])s1 (configuration not stated)	inactive
CCOc1cc(CNc2ccc3cn[nH]c3c2)ccc1OC	inactive
CC(=O)c1cccc(Nc2cc(C)nc3c(C)cccc23)c1	inactive
COC(=O)c1cccc(Nc2c3c(nc4ccccc24)CCC3)c1	inactive
Cc1ccc(OCCNC(=O)c2cccc(S(=O)(=O)NCc3ccccc3)c2)cc1	inactive
CCN(CC)CCCNc1nc2cc(OC)c(OC)cc2c2nc(-c3ccccc3)nn12	inactive
Cc1cc(NC(=O)/C=C/C(=O)N(CC(=O)NC2CCCC2)c2ccc(F)cc2)no1	inactive
Cc1cc(Br)ccc1NC(=O)CCCOc1cc(=O)n(C)c2ccccc12	inactive
CC(C)CCNC(=O)Cn1c(=O)oc2cc(S(=O)(=O)N3CC(C)CC(C)C3)ccc21 (configuration not stated)	inactive
O=C(/C=C/Sc1ccc(C(F)(F)F)cn1)c1ccccc1	inactive
O=C(/C=C/Sc1ccccc1)c1ccccc1	inactive
O=C(CSc1c2c(nc3ccc(Cl)cc13)CCCC2)N1CCN(C(=O)c2ccco2)CC1	inactive
CCn1c2ccccc2c2cc(NC(=O)c3cc(OC)c(OC)c(OC)c3)ccc21	inactive
COc1ccccc1N1CCN(S(=O)(=O)CCNC(=O)c2cc(OC)c(OC)c(OC)c2)CC1	inactive
Cc1cc(N2CCCCC2)nc(NCc2ccccc2)n1	inactive
COCCNc1nc(NCc2ccccc2)nc2ccsc12	inactive
Cc1cccc2c1NC(=O)/C2=C\C(=O)c1cccs1	inactive
O=C(NCCC1=CCCCC1)C1CCC(CNc2nc(=S)[nH]c3ccccc23)CC1 (configuration not stated)	inactive
